This is a sample that favours compounds with a hit; in the whole collection about 5.9% have one here.
rTrxR1 inhibitor: qHTS Assay for Inhibitors of Mammalian Selenoprotein Thioredoxin Reductase 1 (TrxR1): qHTS | Thioredoxin reductase 1, cytoplasmic (Rattus norvegicus), O89049 | recombinant rTrxR1, NADPH fluorescence consumption, selenite substrate | Potency, µM (highest dose often 114 µM), without a hit: at the highest dose activity change, negative = inhibition, most hits filed as inhibitors | 390,000 compounds, 1% hits; note: potency is the fitted concentration of half-maximal effect; nearly all actives have a fitted effect of over 65% in size
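Rat TrxR1 (90 nM in the dispensed reagent) was pre-reduced with 400 uM NADPH for 5 min at room temperature, then incubated with compound for 15 min. After 400 uM selenite was added, NADPH fluorescence (Ex 340/Em 450 nm) was followed for 8 min.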
RORgamma inh: qHTS for inhibitors of ROR gamma transcriptional activity. Potency, µM (titrated, usually from 53.6 µM), without a hit: top-dose activity change, negative = inhibition, actives largely listed as inhibitors. 310,000 compounds, 5.4% hits. AID 2551, 2010. Nuclear receptor ROR-gamma (Mus musculus), P51450. Drosophila S2 Gal4-RORgamma UAS-luciferase reporter, 20 h; note: potency is the fitted concentration of half-maximal effect; nearly all actives have a fitted effect of over 60% in size
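Luciferase reporter read in Schneider cells carrying Gal4-RORγ (mouse) and UAS-Photinus luciferase; cells given compound 1 h before 700 uM copper sulfate induction, then incubated 20 h at ambient temperature.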
GALK inhibitor: qHTS Assay for Inhibitors of Human Galactokinase (GALK); Potency, µM (titrated, usually from 57.5 µM), for inactives: at the highest dose activity change, negative = inhibition, usual class: inhibitors; 270,000 compounds, 0.007% hits; P51570; Purified GALK, Kinase-Glo residual ATP luminescence; AID 1868, 2009; note: potency is the fitted concentration of half-maximal effect
Target sequence (P51570 whole entry, looked up): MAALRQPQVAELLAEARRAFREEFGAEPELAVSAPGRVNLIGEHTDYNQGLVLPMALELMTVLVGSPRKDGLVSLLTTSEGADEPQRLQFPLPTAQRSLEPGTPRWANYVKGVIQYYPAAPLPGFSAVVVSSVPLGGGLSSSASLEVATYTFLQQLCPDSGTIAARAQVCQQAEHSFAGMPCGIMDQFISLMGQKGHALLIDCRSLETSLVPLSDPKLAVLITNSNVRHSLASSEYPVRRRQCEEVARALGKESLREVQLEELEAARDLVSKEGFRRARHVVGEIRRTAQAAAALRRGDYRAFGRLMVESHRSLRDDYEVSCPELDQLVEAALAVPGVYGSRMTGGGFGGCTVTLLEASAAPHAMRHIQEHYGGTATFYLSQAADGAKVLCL
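Kinase-Glo Plus luminescence measured ATP left after a 1 h room-temperature reaction. The reaction used 5 nM GALK, 100 uM galactose and 35 uM ATP at pH 8.0 (20 mM HEPES, 5 mM MgCl2, 60 mM NaCl, 1 mM DTT, 0.01% BSA).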
TrxR1 substrate: qHTS Assay for Substrates of Mammalian Selenoprotein Thioredoxin Reductase 1 (TrxR1): qHTS; Thioredoxin reductase 1, cytoplasmic (Rattus norvegicus), O89049; 390,000 compounds, 0.01% hits; Potency, µM (top dose mostly 114 µM), without a hit: at the highest dose activity change, negative = substrate turnover; purified TrxR1 substrate turnover, NADPH consumption readout; note: potency is the fitted concentration of half-maximal effect; nearly all actives have a fitted effect of over 50% in size
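Rat TrxR1, dispensed at 90 nM, was prereduced with 400 uM NADPH (final) for 5 min at ~22 deg C, then incubated with compound 15 min before 400 uM selenite. A first-read NADPH fluorescence drop versus no-compound background flagged substrates.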
FBPA coupling cs: qHTS Assay for Inhibitors of Fructose-1,6-bisphosphate Aldolase from Giardia Lamblia: Coupling assay counterscreen; coupling enzyme system counterscreen, AmpLite Red fluorescence; activity change, negative = inhibition, % at 58.2 µM, hits read low; 290,000 compounds, 0.67% hits; in the data active = activity change below about -30%
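Coupling enzymes only (glyceraldehyde-3-phosphate) + compound, at 57.5 uM final, 10 min RT; add substrate/coupling/AmpLite Red mix, 20 min RT; fluorescence ex 525/em 598 nm. Actives flag coupling-system interference.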
VP16 counter: VP16 counterscreen qHTS for inhibitors of ROR gamma transcriptional activity. Drosophila S2 Gal4-VP16 UAS-luciferase, luminescence, 20 h. Potency, µM (top dose mostly 53.6 µM), without a hit: top-dose activity, negative = inhibition, most hits filed as inhibitors. 310,000 compounds, 3.5% hits;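 note: Gal4-VP16 expression switched on by copper sulfate through the metallothionein promoter; potency is the fitted concentration of half-maximal effect; nearly all actives have a fitted effect of over 50% in size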
* = called active by the depositor; [ ] = another dose, or the depositor's remark. Unless noted, calls come from the whole dose curve; as a rule, active = well fitted curve in the direction sought with a large enough effect; inconclusive = small, poorly fitted or top-dose-only effect, or another doubt; inactive = no such curve, though single readings can be large; an effect the other way counts as inactive or inconclusive. % is set by controls: 0 for no effect and ±100 for the full control effect.

Results for COc1cccc(/C=N/Nc2ncnc(Cl)c2N)c1O ?
rTrxR1 inhibitor: -18%; RORgamma inh: 1.8µM*; GALK inhibitor: 3%; TrxR1 substrate: -15%; FBPA coupling cs: 1; VP16 counter: 3.2µM*

How did CN(C)CCCn1c2c(c(SCC(=O)Nc3cccc4ccccc34)nc1=O)CCC2 do in these assays?
rTrxR1 inhibitor: 4%[57.1 µM]; TrxR1 substrate: 5%[57.1 µM]

How did O=C(COc1ccccc1Cl)NC(=S)N1CCc2ccccc21 do in these assays?
rTrxR1 inhibitor: -14%; RORgamma inh: 0.71µM*; GALK inhibitor: -2%; TrxR1 substrate: -1%; VP16 counter: 1.1µM*

What do the screens show for `C#CCNC(=O)C1=C[C@@H](C2CC2)C[C@@H](OCc2ccc(CO)cc2)O1`?
rTrxR1 inhibitor: 31%; RORgamma inh: 35%; GALK inhibitor: -3%; TrxR1 substrate: 11%; FBPA coupling cs: 4; VP16 counter: 4%

How did CC(C)C1Nc2ccc(S(N)(=O)=O)cc2C2C=CCC21 (stereo not drawn) do in these assays?
rTrxR1 inhibitor: inconclusive; RORgamma inh: 3%[0.365 µM]; GALK inhibitor: -1%; TrxR1 substrate: -7%[57.1 µM]; FBPA coupling cs: -4

Results for COc1ccc(C=CC(=O)c2ccc([N+](=O)[O-])cc2)cc1 ?
rTrxR1 inhibitor: -6%; TrxR1 substrate: -3%

Results for CCOC(=O)c1cccc(NC(=O)C2CCCN(S(=O)(=O)c3c(C)nn(C)c3C)C2)c1 (stereo not drawn) ?
rTrxR1 inhibitor: -2%; RORgamma inh: 0%; GALK inhibitor: 0%; TrxR1 substrate: 1%; FBPA coupling cs: -2; VP16 counter: -10%

What do the screens show for `CCc1ccc(-c2nc(CSCC(=O)NC3CC3)c(C)o2)cc1`?
rTrxR1 inhibitor: 17%; RORgamma inh: 2µM*; GALK inhibitor: 4%; TrxR1 substrate: 4%; FBPA coupling cs: 1; VP16 counter: inconclusive

How did CC1CC(C)(C)NC(=S)N1CCC(=O)N1CCc2ccccc21 (stereo not drawn) do in these assays?
rTrxR1 inhibitor: -14%; RORgamma inh: 6.3µM*; GALK inhibitor: 10%; TrxR1 substrate: 8%[57.1 µM]; FBPA coupling cs: 1; VP16 counter: inconclusive

Results for Cc1cc(C)c(CN2CCC(n3nccc3NC(=O)c3ccccc3Cl)CC2)cc1C ?
rTrxR1 inhibitor: 12%; RORgamma inh: 7%; GALK inhibitor: 8%; TrxR1 substrate: 2%; VP16 counter: 2%

How did COc1ccc2cc(C(=O)C3CCCN(Cc4cccc(C)n4)C3)ccc2c1 (stereo not drawn) do in these assays?
rTrxR1 inhibitor: 39%[57.1 µM]; RORgamma inh: 2µM*; GALK inhibitor: 1%; TrxR1 substrate: 124%[57.1 µM]; FBPA coupling cs: 0; VP16 counter: 13µM*

How did COCCCN1CN(Cc2ccco2)CNC1=S do in these assays?
rTrxR1 inhibitor: -3%; RORgamma inh: -25%; GALK inhibitor: 0%; TrxR1 substrate: 2%; FBPA coupling cs: 3; VP16 counter: 2%

What do the screens show for `CC(C)NC(=S)Nc1ccc(Oc2ccccc2)cc1`?
rTrxR1 inhibitor: -14%; RORgamma inh: inconclusive; GALK inhibitor: 1%; TrxR1 substrate: -7%; FBPA coupling cs: 2; VP16 counter: -17%

Results for O=C(COC(=O)c1cccc(F)c1)Nc1ccc2c(c1)OCCO2 ?
rTrxR1 inhibitor: 2%; TrxR1 substrate: -3%

How did Nn1cnnc1SC1CCCCC1NS(=O)(=O)c1ccccc1 (stereo not drawn) do in these assays?
rTrxR1 inhibitor: 7%[57.1 µM]; RORgamma inh: -16%; GALK inhibitor: -4%; TrxR1 substrate: 3%[57.1 µM]; FBPA coupling cs: 4; VP16 counter: 8.9µM*

How did CCNC(=S)N/N=C/c1ccc(F)cc1 do in these assays?
RORgamma inh: 2.2µM*; GALK inhibitor: 1%; FBPA coupling cs: -1; VP16 counter: 7.9µM*

Results for CN(C)c1nc(=NCc2ccco2)ss1 ?
rTrxR1 inhibitor: 7%[2.29 µM]; RORgamma inh: inconclusive; GALK inhibitor: 3%; TrxR1 substrate: 11%[57.1 µM]; FBPA coupling cs: -56*; VP16 counter: inconclusive

Results for O=C1N/C(=N\N=C\c2cccnc2)SC1Cc1ccc(SC(F)F)cc1 (stereo not drawn) ?
rTrxR1 inhibitor: 21%; RORgamma inh: 0.5µM*; GALK inhibitor: -4%; TrxR1 substrate: -5%; FBPA coupling cs: -3; VP16 counter: 0.71µM*

How did COc1ccccc1C(=O)N1CCC(c2noc(-c3ccc(S(=O)(=O)N4CCCC4)cc3)n2)CC1 do in these assays?
rTrxR1 inhibitor: 14%; TrxR1 substrate: -7%

Results for CC(C)Nc1nc(NNc2nc(Cl)nc(NC(C)(C)C)n2)nc(NC(C)C)n1 ?
rTrxR1 inhibitor: 30%; RORgamma inh: 0.4µM*; GALK inhibitor: -1%; TrxR1 substrate: 5%; FBPA coupling cs: 0; VP16 counter: 1.8µM*

How did COc1ccccc1CNc1cc(-c2ccccc2)nc2nncn12 do in these assays?
rTrxR1 inhibitor: 35µM*; TrxR1 substrate: -2%

Results for COc1ccc(-c2n[nH]c(C)c2-c2ccc(Cl)cc2)c(O)c1OC ?
rTrxR1 inhibitor: 24%; RORgamma inh: 7.1µM*; GALK inhibitor: -4%; TrxR1 substrate: 5%; FBPA coupling cs: 0; VP16 counter: 7.1µM*

How did COc1ccc(/C=N/N=C2/NC(=O)C(CC(=O)O)S2)cc1OS(=O)(=O)c1ccccc1 (stereo not drawn) do in these assays?
rTrxR1 inhibitor: -21%; RORgamma inh: 0%; GALK inhibitor: 5%; TrxR1 substrate: -20%; FBPA coupling cs: 9; VP16 counter: 1%

Results for Cc1cc(Cl)ccc1OCc1nc(-c2ccc(O)cc2)n[nH]1 ?
rTrxR1 inhibitor: 9%; RORgamma inh: inconclusive; GALK inhibitor: 1%; TrxR1 substrate: -10%; FBPA coupling cs: 2; VP16 counter: 4.5µM*

How did O=C(O)CCn1cc(C2CC(c3ccccc3)=NN2c2ccccc2)c(-c2ccccc2)n1 (stereo not drawn) do in these assays?
rTrxR1 inhibitor: -28%; RORgamma inh: 32%; GALK inhibitor: 8%; TrxR1 substrate: 200%; FBPA coupling cs: 12; VP16 counter: 9%

How did Cc1nc(Nc2nc3ccccc3o2)nc(C)c1C(=O)Nc1ccc(F)cc1 do in these assays?
rTrxR1 inhibitor: 19%; RORgamma inh: -2%; GALK inhibitor: 4%; TrxR1 substrate: 5%; FBPA coupling cs: 4; VP16 counter: 2%

How did NNC(=S)Nc1cccc(Cl)c1 do in these assays?
rTrxR1 inhibitor: -27%; RORgamma inh: 7.9µM*; GALK inhibitor: 1%; TrxR1 substrate: -3%; FBPA coupling cs: 2; VP16 counter: inconclusive

Source: PubChem
